Compound activity (PubChem)
Only some compounds are listed: those with a hit (about 1.7% of all), similar ones and a draw of the others.
CCHF vOTU inh-1 = blocks the CCHF virus ovarian tumor domain protease. inhibition, % at 11.5 µM. CCHFV vOTU protease, Pep-AMC fluorescence. AID 651958. 370,000 compounds, 0.55% hits; note: 0% = vehicle wells with enzyme and 100% = no enzyme wells
SARS 3CLpro inh = SARS-CoV 3CLpro protease inhibition; P0C6X7; recombinant SARS-CoV 3CLpro, quenched FRET peptide cleavage; inhibition, % at 6 µM; 290,000 compounds, 0.14% hits; in the data active = inhibition above about 12%
VHR inh abs = blocks human VHR1 dual specificity phosphatase | P51452 | 290,000 compounds, 0.52% hits | recombinant VHR phosphatase, pNPP absorbance | inhibition, % at 13.3 µM; in the data active = inhibition above about 50%
Target sequence (P51452 whole entry, looked up): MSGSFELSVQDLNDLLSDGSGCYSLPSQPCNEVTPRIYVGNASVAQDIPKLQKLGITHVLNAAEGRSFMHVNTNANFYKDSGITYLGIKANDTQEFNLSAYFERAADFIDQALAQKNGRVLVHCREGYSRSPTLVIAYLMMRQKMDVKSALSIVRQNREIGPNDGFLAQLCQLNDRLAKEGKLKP
RecA splice inh = inhibitors of M. tuberculosis RecA intein splicing; P9WHJ3; cell-free RecA intein splicing, fluorescence; inhibition, % (concentration not given with the values); 290,000 compounds, 0.75% hits; AID 2221; in the data active = inhibition above about 30%;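 note: 0% = vehicle wells and 100% = reference inhibitor control wells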
SSB-PriA inh = blocks PriA binding to SSB C-terminal tail; AlphaScreen SSBct-PriA binding, biotinylated peptide; inhibition, % at 33 µM; 430,000 compounds, 0.6% hits; AID 1272365; in the data active = inhibition mostly above about 37%, no sharp cut-off; inactive = mostly below about 20%;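 note: plate controls were negative control peptide for no effect and reference peptide for full effect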
CCHF vOTU inh-2 = CCHFV vOTU protease inhibition, confirmation; shares compounds with CCHF vOTU inh-1; inhibition, % at 11.5 µM; Recombinant CCHFV vOTU, Pep-AMC fluorescence; 1,900 compounds, 17% hits
* = called active by the depositor; . = no result given. Cut-off read from the data, not from the text of the source, unless noted: active = inhibition above about 30%; inactive = the rest.

SMILES	CCHF vOTU inh-1	SARS 3CLpro inh	VHR inh abs	RecA splice inh	SSB-PriA inh	CCHF vOTU inh-2
Cc1ccnc(SC2CC(=O)N(c3ccc(Cl)cc3)C2=O)n1 (stereo not drawn)	10	-1	31	8	2	.
CCOC(CNC(=O)C(=O)Nc1ccc(N2CCCCS2(=O)=O)cc1)OCC	.	.	.	.	-7	.
O=C(NCCn1ncc2c(=O)n(Cc3ccccc3)cnc21)c1cccc(C(F)(F)F)c1	.	.	.	.	-18	.
C=CC[C@@H](CC(=O)N[C@@H](CO)Cc1ccccc1)C(=O)N[C@H](COC(=O)[C@H](CC=C)CC(=O)OC(C)(C)C)Cc1c[nH]c2ccccc12	25	.	.	.	6	.
Cc1nc(-c2ccccc2)sc1C(=O)NCCOc1ccc(F)cc1	.	.	.	.	-17	.
O=C(O)CSc1cc(NS(=O)(=O)c2cccc([N+](=O)[O-])c2)c2ccccc2c1O	108*	3	69	95*	22	99*
O=C(COC(=O)c1ncc(Cl)c(Cl)c1Cl)NC1CCCCCC1	41*	.	.	0	5	8
C=CCC[C@@H](CCCCC)OC(=O)/C=C/[C@H](O)[C@@H](O)C[C@H](O)CC=C	34*	.	.	.	.	18
Cn1nc(-c2ccc(F)cc2)cc1C(=O)N1CCc2oncc2C1	.	.	.	.	-23	.
COc1ccccc1CCNC(=O)Cn1nc(C(=O)Nc2ccc(C)cc2)ccc1=O	.	.	.	.	-13	.
COc1ccc(C(=O)NCCn2cc(SCC(=O)Nc3nc4ccc(C)cc4s3)c3ccccc32)cc1OC	.	.	.	.	-6	.
O=C(Cn1ccn(-c2ccc(F)c(F)c2)c(=O)c1=O)Nc1ccc(F)cc1	.	.	.	.	-11	.
Cn1cc(C(=O)NCCCc2ccccc2)nn1	.	.	.	.	1	.
O=C(CCCn1c(=O)oc2ccccc21)N1CCc2ccccc2C1	35*	-4	15	5	4	-9
O=C(N/N=C/c1cccs1)c1cccc(S(=O)(=O)Nc2ccc(Cl)cc2)c1	-1	-2	8	0	.	.
Cc1cccnc1NC(=S)Nc1ncccc1C	15	1	16	0	5	.
COC(=O)Cc1ccc(N(Cc2ccccc2F)S(=O)(=O)c2ccc(Cl)cc2)cc1	32*	-4	-14	.	-11	2
Cc1ccc([C@H]2C[C@@H](O)[C@H](n3cc(-c4ccc(F)cc4)nn3)CN2C(=O)C2CCCCC2)cc1	31*	.	.	.	.	4
CC[C@@H]1C=C(C(=O)O)[C@H](c2ccc(Cl)cc2)N1S(=O)(=O)c1ccc(C)cc1	32*	.	.	.	4	-15
Cc1cccc2c1N(CC(=O)Nc1cccc(Cl)c1)C(=O)C21SCC(=O)N1c1ccc(F)cc1 (stereo not drawn)	.	.	.	.	5	.
CCn1nnc2c(SCC(=O)NC[C@H]3CCCO3)ncnc21	.	.	.	.	-4	.
COc1ccc(S(=O)(=O)CC(=O)Nc2c(C(N)=O)oc3ccccc23)cc1	.	.	.	.	-12	.
CC(=O)N1c2ccccc2N=C(c2ccc(C(F)(F)F)cc2)C1C(=O)NC(C)C (stereo not drawn)	30*	.	.	.	.	-14
CN(Cc1ccccc1)C(=O)c1nc[nH]c1C(=O)N1CCc2ccccc2C1	-6	.	.	.	4	.
COC(=O)[C@@]12C[C@@H](CC(=O)NCc3ccc(OC)c(OC)c3)C(=O)N(CCc3ccc(OC)c(OC)c3)C1=CCC(C)(C)C2	31*	.	.	.	.	-11
CC1COCC(C)N1C1=C(Cl)C(=O)c2ccccc2C1=O (stereo not drawn)	87*	.	.	.	-8	90*
O=C(/C=C/c1cccc(Cl)c1)OCC(=O)c1ccc[nH]1	35*	.	.	.	.	3
Cc1nnc(NC(=O)CSc2nnc(NC(=O)c3cccc(Cl)c3)s2)s1	.	.	.	.	10	.
